Screens from PubChem BioAssay.
Many of the other results were omitted from the sample, so hits are more common in it than they were.
ROC1-CUL1 inh: inhibitors of human ROC1-CUL1 ubiquitin ligase activity; hit rate 0.6% among 140,000; in vitro K48 di-Ub FRET, acceptor:donor ratio, 45 min; inhibition, % at 10 µM; in the data active = inhibition above about 25%
Target sequence (P62877 whole entry, looked up): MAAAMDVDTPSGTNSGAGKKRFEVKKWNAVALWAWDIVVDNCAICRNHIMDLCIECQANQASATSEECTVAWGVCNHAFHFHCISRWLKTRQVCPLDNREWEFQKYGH
Target sequence (Q13616 whole entry, looked up): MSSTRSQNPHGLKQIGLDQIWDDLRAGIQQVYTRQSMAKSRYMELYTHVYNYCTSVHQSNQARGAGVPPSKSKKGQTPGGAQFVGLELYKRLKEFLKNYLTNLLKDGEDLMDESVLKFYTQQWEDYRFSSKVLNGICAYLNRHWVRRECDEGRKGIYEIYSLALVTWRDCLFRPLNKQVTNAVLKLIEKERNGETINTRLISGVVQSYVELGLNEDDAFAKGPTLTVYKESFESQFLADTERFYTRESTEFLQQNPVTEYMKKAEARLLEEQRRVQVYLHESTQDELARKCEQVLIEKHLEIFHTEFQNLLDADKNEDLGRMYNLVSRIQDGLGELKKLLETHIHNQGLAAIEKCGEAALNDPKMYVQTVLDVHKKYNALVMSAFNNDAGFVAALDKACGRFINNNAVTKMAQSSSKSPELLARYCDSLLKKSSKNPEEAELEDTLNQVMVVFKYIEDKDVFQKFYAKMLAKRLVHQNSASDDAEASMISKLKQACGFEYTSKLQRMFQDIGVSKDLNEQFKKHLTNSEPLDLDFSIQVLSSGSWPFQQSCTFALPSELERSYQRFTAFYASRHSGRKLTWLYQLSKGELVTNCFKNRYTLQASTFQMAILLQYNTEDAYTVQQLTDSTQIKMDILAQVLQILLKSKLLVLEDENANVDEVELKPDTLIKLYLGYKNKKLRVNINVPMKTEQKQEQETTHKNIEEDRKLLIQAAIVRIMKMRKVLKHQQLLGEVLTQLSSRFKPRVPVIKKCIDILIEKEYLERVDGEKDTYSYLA
* hit, by the source's call.

SMILES | ROC1-CUL1 inh
Cc1ccccc1S(=O)(=O)NCCC(C)C | -7
CC1=NC(=O)C(C(=O)c2cc(Br)ccc2O)=CC1C(=O)O (configuration not stated) | 1
COc1cc2c(c(O)c1OC)C(=O)C(=O)CC=C2 | 33*
COc1ccc(/C=N/Nc2nc3c(s2)CCCC3)cc1 | 55*
CC1=NC(C)=C(C(=O)OC/C=C/c2ccccc2)C(c2cccc([N+](=O)[O-])c2)C1C(=O)OCCNC(=O)c1ccccc1O (configuration not stated) | -10
COc1ccccc1C(=O)NC1CCCC1 | -4
CS/C(=C\C(=O)c1ccc(C)cc1)C(=O)c1ccc(C)cc1 | -6
Cc1ccc(-c2cc(C(=O)Nc3ccccc3C(N)=O)c3ccccc3n2)o1 | 1
C=C(C)CN(CC)C(=O)c1cc(COc2ccc(C(C)=O)cc2OC)on1 | -10
c1nc2c([nH]1)CCNC21CCCCC1 | 3
Cc1cc(-c2cc(C)c(C)s2)sc1C | 4
CCOc1ccc(NC(=O)CSCc2c(C)c(C)c(C)c(C)c2C)cc1 | 3
CN1C(=O)C(=NC2CCCCC2)C2c3ccccc3C(=O)c3cccc1c32 (configuration not stated) | 11
CCCCS(=O)(=O)N1CCCC(C(=O)N2CCN(c3ccccc3)CC2)C1 (configuration not stated) | -3
COC(=O)C1C(C)=NC2=C(C(=O)CCC2)C1c1ccccc1OCc1ccccc1 (configuration not stated) | -2
COc1ccc(CNc2c(F)c(F)c3nc4c(cc3c2F)c(-c2ccccc2)nn4C)cc1 | 96*
Cc1nn(C)cc1/C=N\NC(=O)c1sc2ccccc2c1Cl | -2
CCn1nc(C)c(CN2CCC(CO)(Cc3cccc(C(F)(F)F)c3)CC2)c1C | -2
CCOC(=O)C1=C(C)N=c2s/c(=C/c3ccsc3)c(=O)n2C1c1ccc(OC)cc1 (configuration not stated) | 2
Cc1cc(OCC(=O)Nc2ccc3c(c2)CCC3)cc(C)c1Cl | -1
Cc1[nH]n(-c2ccccc2)c(=O)c1C(C[N+](=O)[O-])c1ccc(F)cc1 (configuration not stated) | 59*
CCCN(C)S(=O)(=O)c1cccc(C(=O)N2CCC(C(=O)O)CC2)c1 | -1
CCCCN1CC(C(=O)Nc2ccccc2Cl)CC1=O (configuration not stated) | 14
CCOC(=O)CN(C(=O)CSc1nnc(-c2ccc(Cl)cc2)o1)c1cccc(OC)c1 | 2
O=c1[nH]c2ccccc2n1CCCN1CCN(C2c3ccccc3CCc3ccccc32)CC1 | -2
SMILES | ROC1-CUL1 inh
CCOC(=O)C1(Cc2ccccc2C)CCCN(C(=O)C2=NN(C)C(=O)CC2)C1 (configuration not stated) | 1
Cc1cc(N2CCC(C)CC2)c2nncn2n1 | 3
Cc1cc(C)c(NS(=O)(=O)c2ccccc2C)c(C)c1 | 1
CCOc1cc(/C=C2\C(=O)NN(c3ccc(Cl)cc3)C2=O)c(Br)c(Br)c1O | 73*
COc1ccc2c(c1)C(O)(C(F)(F)F)C(=O)O2 (configuration not stated) | -3
Cc1ccc(OC(=O)c2ccc(-c3ccccc3Cl)o2)cc1 | 4
O=C(NCc1ccco1)c1nn2c(C(F)(F)F)cc(-c3cc(Br)cs3)nc2c1Br | -12
CN(C)c1ccc(CC2=NC(=S)N(c3ccc(Br)cc3)C2=O)cc1 | 1
CCOC(=O)c1c(N=CC2C(=O)NC(=S)N(c3ccc(F)cc3)C2=O)sc2c1CCCC2 (configuration not stated) | 9
COCCN1CC(C(=O)N(CCc2ccccc2)CC2CCN(C)CC2)CC1=O (configuration not stated) | 4
Cc1ccccc1OCC(=O)NC(C(=O)N/N=C/c1ccc(OCc2ccccc2C#N)cc1)C(C)C (configuration not stated) | 96*
CCSc1nc(CC(=O)N2CCCC2c2ccc(C(N)=O)s2)cs1 (configuration not stated) | -7
CC(C)(C)c1ccc(/C=C/c2[nH]c(=O)[nH]c(=O)c2[N+](=O)[O-])cc1 | 99*
Cc1ccc(-n2ncc(SCc3ccccc3)c(Cl)c2=O)cc1 | -6
O=C(c1ccccc1)C(Sc1nc2ccccc2o1)c1ccccc1 (configuration not stated) | 5
O=C1NN(c2cccc(Br)c2)C(=O)/C1=C\c1ccc(-c2ccc(C(=O)O)cc2)o1 | 60*
CCOc1ccccc1/C=C1\C(=O)NN(c2ccc(Br)cc2)C1=O | -2
CC(=O)Nc1cccc(/C(C)=N/NC(=O)CN(c2ccc(Cl)c(Cl)c2)S(=O)(=O)c2ccccc2)c1 | -8
O=C(Nc1cccc2cccnc12)c1cncc(Br)c1 | 1
Cc1[nH][nH]c(=O)c1C(c1c(C)[nH][nH]c1=O)c1cn(C)c2ccccc12 | 26*
Cn1cc(-c2ccnc(N3CC[C@H](O)C3)n2)cn1 | -6
CC1=NN(c2ccc(Cl)c(Cl)c2)C(=O)/C1=C/c1ccc(C)cc1 | -8
CCOC(=O)COc1cc(Br)c(/C=C2/SC(=O)N(CC)C2=O)cc1OC | -7
O=C(Nc1ccc(Oc2ccccc2)cc1)c1ccncc1 | 4
CC(C(=O)O)N1C(=O)/C(=C/c2ccc3c(c2)OCO3)SC1=S (configuration not stated) | 3
SMILES | ROC1-CUL1 inh
Cc1ccc(C)c(C(=O)COC(=O)c2ccc(Br)cc2)c1 | -2
CC1=NN(c2ccccc2)C(=O)/C1=C/c1cccc(OC2CSC2)c1 | 32*
O=C1NC(=S)N(c2cccc(Cl)c2Cl)C(=O)/C1=C/c1ccc(N2CCOCC2)cc1 | 29*
COc1ccccc1NC(=O)COc1cccc2ccccc12 | 0
CC1CCN(C(c2cccs2)c2ccc3cccnc3c2O)CC1 (configuration not stated) | 2
CC(C)C(C(=O)O)N1C(=O)/C(=C/c2ccc(F)cc2)SC1=S (configuration not stated) | 15
O=C(O)c1cccc2c1-c1ccccc1C2=O | -4
Cc1cccc(NC(=O)c2sc3nc4c(cc3c2N)CCC4)c1 | 2
O=C(O)c1cc2ccoc2cc(C(=O)O)c1=O | 100*
COCCN1C(=O)C(Cc2ccc(-c3cccc(C(=O)O)c3)o2)=NC1=S | 35*
CCOc1cc(CNc2ccc(O)cc2)cc(Cl)c1OCc1ccccc1 | 10
CC1Cc2ccccc2N1C(=O)C12CCC(C)(C(=O)C1Br)C2(C)C (configuration not stated) | 17
COc1ccc(/C=N\NC(=O)c2ccco2)cc1COc1cccc(Cl)c1Cl | 7
Cc1c(C)n2c3c(=O)n(C)c(=O)n(C)c3nc2n1Cc1ccccc1 | -3
O=C(O)c1ccc(-c2ccc(/C=c3/sc4n(c3=O)C(c3ccc(F)cc3)C3=C(N=4)c4ccccc4CC3)o2)cc1Cl (configuration not stated) | 58*
COC(=O)C1=C(C(=O)OC)[C@@H](c2ccccc2)N(c2ccc(OC)cc2)[C@H]1c1ccccc1 | -6
Cc1c(C(=O)Nc2cccc(F)c2)sc2nc(-c3cc4ccccc4oc3=O)[nH]c(=O)c12 | 5
CCCSC1=NC(=O)C(C(c2ccc(OC)c(O)c2)C2C(=O)N=C(SCCC)N(C)C2=O)C(=O)N1C (configuration not stated) | -9
CCn1c(CN2CCN(Cc3ccc4c(c3)OCO4)CC2)n[nH]c1=S | 5
Cc1cc2nc(SCc3cccc(Cl)c3)n(Cc3ccccc3F)c2cc1C | 1
CCN1CCC(NC(=O)C(C)Oc2ccc(F)cc2Cl)CC1 (configuration not stated) | -1
O=C(CSc1nnc(COc2ccccc2)n1-c1ccccc1)Nc1ccc(Cl)cc1 | 6
O=C1c2ccccc2CSc2c(O)cccc21 | -2
